Compound activity (PubChem BioAssay)
IMPase Li inh: IMPase inhibition in cells with lithium potentiation; Potency, µM (top dose mostly 59.4 µM), for inactives: at the highest dose activity, negative = IMPase inhibition, usual class: inhibitors; AID 1457; CHO-M1 cells, IP1 TR-FRET (IP-One), carbachol + lithium; 210,000 tested, 0.35% active; active = well fitted curve in the direction sought with a large enough effect; inconclusive = small, poorly fitted or top-dose-only effect, or another doubt; inactive = no such curve, though single readings can be large; an effect the other way counts as inactive or inconclusive;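 also: IP1 builds up when IMPase is blocked and the TR-FRET signal falls; potency is read from the fitted curve at half-maximal effect; plate controls were basal vehicle for no effect and high inhibitor control for full effect; nearly all actives have a fitted effect of over 50% in size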
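CHO-M1, 2000 cells/well, 16–30 h culture; cpd + low Li+, 30 min 37C; lysis with d2-IP1/Eu-anti-IP1 Ab, 10 min RT; TR-FRET 665/620 ratio and 620 channel; AC50 via Hill.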
ALDH1A1 inh: blocks purified human ALDH1A1 activity | Purified ALDH1A1, NADH fluorescence, propionaldehyde substrate | P00352 | AID 1030 | 220,000 tested, 7.3% active | Potency, µM (titrated, usually from 75.3 µM), inactives show top-dose activity, negative = inhibition, actives largely listed as inhibitors;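 also: potency is read from the fitted curve at half-maximal effect; plate controls were no enzyme wells and a reference inhibitor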
PNC assembly inh: blocks assembly of the perinucleolar compartment; 140,000 tested, 3.1% active; activity change (PNC), negative = inhibition, % at 10 µM; PC3M PTB-GFP, PNC prevalence imaging, 16 h; hits give low values;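 active = readout at or below -70, meaning at least 70% loss of cells showing the perinucleolar compartment, a nuclear body marking cancer cells; inconclusive = readout between -30 and a set limit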;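 also: plate controls were DMSO wells for no effect and camptothecin positive control wells for full effect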
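Read-out is percentage of cells bearing a perinucleolar compartment, from automated 20x imaging of fixed, Hoechst-stained PC3M PTB-GFP cells. Cells were seeded 4 h, then exposed 16 h to compound (23 nl of library stock) in duplicate plates.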
IMPase cell inh: cell-permeable inhibitors of inositol monophosphatase (IMPase). CHO-M1 cells, IP1 accumulation, HTRF TR-FRET ratio. inhibition (IP1 accumulation), % at 46.1 µM. 120,000 tested, under 10 active. AID 901; active = well fitted curve in the direction sought with a large enough effect in the signal ratio, not every such curve was filed as active; inconclusive = small, poorly fitted or top-dose-only effect, or a change in a side signal; inactive = no such curve, though single readings can be large or run the other way; the % refers to the signal ratio;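 also: cells stimulated with carbachol in lithium chloride buffer; plate controls were DMSO basal wells for no effect and reference inhibitor wells for full effect; higher means more IMPase inhibition seen as more IP1 and lower FRET ratio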
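Cellular IMPase inhibition is scored as a rise in cytosolic IP1, detected by competitive TR-FRET between d2-labelled IP1 and a europium anti-IP1 antibody. M1-expressing CHO cells were stimulated with carbachol for 30 min at 37C, with lithium (50 mM LiCl) present in the buffer.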
HPGD block: blocks human HPGD enzyme activity | P15428 | purified HPGD, NADH fluorescence kinetic, PGE2 substrate | Potency, µM, inactives show top-dose activity change, negative = inhibition, most hits filed as inhibitors | 150,000 tested, 4.3% active | AID 894; also: potency is read from the fitted curve at half-maximal effect
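NADH formation kinetics: reaction with 30 uM PGE2 and 1 mM NAD+ (final), 20 nM enzyme, Tris-HCl pH 8 with Tween 20, after 15 min compound preincubation at room temperature. Fluorescence change, last versus first of five reads.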
NPSR antagonist: blocks cAMP signaling of the human neuropeptide S receptor; Q6W5P4; CHO-NPSR cells, cAMP TR-FRET, antagonist mode; 220,000 tested, 1% active; Potency, µM (series often up to 38.3 µM), for inactives: at the top dose activity change, negative = inhibition, usual class: inhibitors; active = well fitted curve in the direction sought with a large enough effect; inconclusive = small, poorly fitted or top-dose-only effect, or another doubt; inactive = no such curve, though single readings can be large; an effect the other way counts as inactive or inconclusive; also: potency is read from the fitted curve at half-maximal effect; nearly all actives have a fitted effect of over 50% in size
Target sequence (Q6W5P4 whole entry, looked up): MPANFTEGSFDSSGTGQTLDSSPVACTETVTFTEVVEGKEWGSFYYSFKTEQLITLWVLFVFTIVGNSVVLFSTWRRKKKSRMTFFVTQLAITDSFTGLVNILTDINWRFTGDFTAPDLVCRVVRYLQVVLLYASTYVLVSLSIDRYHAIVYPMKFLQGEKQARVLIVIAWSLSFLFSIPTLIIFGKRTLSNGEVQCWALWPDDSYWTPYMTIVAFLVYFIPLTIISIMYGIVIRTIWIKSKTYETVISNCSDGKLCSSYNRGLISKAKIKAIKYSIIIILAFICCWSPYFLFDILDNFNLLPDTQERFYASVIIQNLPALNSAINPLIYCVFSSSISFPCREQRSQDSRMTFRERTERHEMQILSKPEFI
Active calls of the source: *; ? = inconclusive; · = no result given; [ ] = remark or other dose. Only some compounds are listed: those with a hit (about 11% of all), similar ones and a draw of the others. Unless noted, calls follow the shape of the dose curve; as a rule, active = well fitted inhibition curve with a large enough effect (not every such curve was filed as active); inconclusive = small, poorly fitted or top-dose-only effect, or another doubt; inactive = no such curve, though single readings can be large or run the other way. Unless noted, % is scaled to controls: 0 for no effect and ±100 for the full control effect.

SMILES	IMPase Li inh	ALDH1A1 inh	PNC assembly inh	IMPase cell inh	HPGD block	NPSR antagonist
COc1ccccc1N1CCN(C(=O)c2cc(-c3cccc(Cl)c3)on2)CC1	-9%[38.3 µM]	20µM*	-25	?	-15%	-21%[46.1 µM]
O=C1CC(SCc2nc3ccccc3[nH]2)C(=O)N1c1cccc(F)c1 (configuration not stated)	37%[38.3 µM]	13µM*	16	1	-19%	-7%[46.1 µM]
NS(=O)(=O)c1cccc2c1c([N+](=O)[O-])cc1[nH]c(=O)c(=O)[nH]c12	22%	-3%	·	21	16µM*	·
Cc1cc(C(F)F)n2ncc(C(=O)NCc3ccc(F)cc3)c2n1	·	·	·	·	·	-10%
Cc1ccc2nc(C)cc(C(=O)OCC(=O)c3ccc(Cl)c([N+](=O)[O-])c3)c2c1	-4%[38.3 µM]	20µM*	5	8	-19%	?
O=C(CSc1nnc2scc(-c3ccccc3)n12)Nc1ccc2c(c1)OCCO2	1%[38.3 µM]	16µM*	?	0	-8%	-12%[46.1 µM]
NNS(=O)(=O)c1ccc(N2CCCC2=O)c([N+](=O)[O-])c1	-3%	18µM*	·	·	·	10%
O=C(COC(=O)c1cc[n+]([O-])cc1)Nc1ccc2c(c1)OCCO2	1%[38.3 µM]	14µM*	-28	0	-3%	2%[46.1 µM]
CCc1nnc(NS(=O)(=O)c2ccc(NC(=S)NC(=O)c3ccccc3)cc2)s1	-2%	?	30	·	-12%	-20%
COc1ccc(Nc2nc(C)cc(C)c2C(N)=O)cc1	0%[38.3 µM]	3%	17	12	-3%	3%[46.1 µM]
COC(=O)C1=C(O)/C(=C\c2ccc(CNS(=O)(=O)c3ccccc3)o2)N=C1C	32%	32µM*	28	·	-23%	-28%
O=C(CN1CCOCCOCCN(CC(=O)Nc2ccccc2)CCOCC1)Nc1ccccc1	·	22µM*	9	-3	·	1%[46.1 µM]
Cc1cccc([C@H]2[C@@H]3C=CCC[C@@H]3C(=O)N2Cc2ccccc2)c1	9%	28µM*	·	·	-17%	·
O=C(CSc1nc2ccccc2[nH]1)Nc1ccc(F)cc1	8%[38.3 µM]	11%	10	2	-4%	-5%[46.1 µM]
CCc1ccc(C(=O)/C=C2\Sc3ccccc3NC2=O)cc1	32%	?	20	·	-14%	13%
COc1ccc(N2CC(O)=C(c3nc4ccccc4s3)C2=N)cc1	14µM*	?	24	9	-15%	-13%[46.1 µM]
CCCOc1cc(N)ccc1C(=O)OCCN(CC)CC	10%	7%[20.9 µM]	·	8[20.6 µM]	-7%	·
Cc1ccccc1C(=O)Nc1nnc(-c2ccncc2)o1	-4%	7%	·	·	·	7%
COc1ccccc1-n1c(SCc2cc(=O)oc3cc(O)ccc23)nc2ccccc2c1=O	8%	-19%	-7	·	-22%	-42%
O=C(O)C1CCCN1C(=O)c1cncc(Br)c1 (configuration not stated)	3%[38.3 µM]	20µM*	-13	4	2%	1%[46.1 µM]
Cc1sc2nc(SCC(=O)N3CCOCC3)[nH]c(=O)c2c1C	19%[38.3 µM]	5%	16	1	16µM*	-19%[46.1 µM]
CSCCOC(=O)C1=C(C)Nc2ccc(C)cc2S1	32%[38.3 µM]	14µM*	?	2	-14%	-12%[46.1 µM]
O=P(c1ccccc1)(c1ccccc1)C1CCCO1 (configuration not stated)	-6%[38.3 µM]	12%	-8	5	-5%	-5%[46.1 µM]
COc1ccc(C2N(c3cc(Cl)ccc3OC)C(=O)C3CCCN32)cc1 (configuration not stated)	22%[38.3 µM]	10µM*	2	-5	-13%	-2%[46.1 µM]
CC(C)CNC(=S)NC(=O)c1ccccc1Cl	-10%	-6%	-134*	·	-8%	11%
COc1ccc(C(=O)NNC(=S)NC2CCCCC2)cc1OC	-8%[38.3 µM]	11%	3	4	-5%	-6%[46.1 µM]
Cc1cc[n+](-c2nc([O-])sc2/C=N/Nc2ccc([N+](=O)[O-])cc2)cc1	30%[38.3 µM]	14µM*	24	2	-16%	-1%[46.1 µM]
O=C(CNS(=O)(=O)c1c(Cl)cccc1Cl)OCC(=O)N1CCN(c2ccccc2)CC1	-2%	-2%	8	·	-7%	3%
CCCc1nc2c(nnn2Cc2ccccc2Cl)c(=O)[nH]1	16%	4%	·	·	·	14%
C/C(=C\C(=O)c1c(O)cc(C)oc1=O)N(C)C	0%	2%	·	·	·	14%
